# Bioassay records as filed in PubChem.
# Luc counter: blocks Kinase-Glo luciferase, a counter-screen artifact; Q27757; Kinase-Glo luciferase, ATP luminescence, 8 min; Potency, µM (series often up to 38.3 µM), inactives show at the highest dose activity change, negative = inhibition, actives largely listed as inhibitors; 200,000 compounds, 0.28% hits; note: nearly all actives have a fitted effect of over 60% in size
#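 Inhibition of Kinase-Glo luciferase light generation was assessed at 10 uM ATP in pH 7.2 imidazole buffer, with luminescence measured after eight minutes at ambient temperature.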
# aGlu spleen mod: inhibitors or activators of human alpha-glucosidase in spleen homogenate; P10253; human spleen homogenate, 4-MU-alpha-glucoside fluorescence; Potency, µM (highest dose often 79.9 µM), inactives show at the highest dose activity change, negative = inhibition, actives largely listed as inhibitors; 240,000 compounds, 0.006% hits; AID 2112;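 note: 0% = enzyme with vehicle and -100% = no enzyme basal signal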
#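 AC50 values come from Hill-equation fits of concentration-response data, normalized to no-enzyme and full-activity controls. Enzyme source: 1 ug human spleen homogenate; 1 mM fluorogenic 4-MU glucoside, pH 5.0 citrate buffer, 37 C, 40 min.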
# GAA glycogen: alters human alpha-glucosidase cleavage of glycogen; P10253; recombinant GAA, glycogen substrate, Amplex Red glucose oxidase fluorescence; Potency, µM (top dose mostly 76.4 µM), inactives show at the highest dose activity change, negative = inhibition, actives largely listed as inhibitors; 300,000 compounds, 0.38% hits;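 note: 0% = full enzyme reaction and -100% = no-enzyme basal signal; the screen sought inhibitors and activators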
#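 qHTS, 1536-well; enzyme 4 nM final; cpd up to 77 uM; substrate bovine liver glycogen 30 ug; 50 mM citrate/phosphate pH 5.0, 0.01% Tween-20; 37 C, 40 min; Amplex Red detection 45 min RT; Hill fit → AC50.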
# GAA inh: blocks human lysosomal alpha-glucosidase. P10253. purified human GAA, 4-MU-alpha-glucoside fluorescence. Potency, µM (highest dose often 76.9 µM), for inactives: at the highest dose activity change, negative = inhibition, hits mostly inhibitors. 200,000 compounds, 0.005% hits;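 note: plate controls were uninhibited enzyme wells for no effect and no-enzyme background for full effect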
#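 Read-out is 4-methylumbelliferone fluorescence (Ex 365/Em 440 nm) after NaOH/glycine stop at pH 10. Enzyme 4 nM, substrate 400 uM, pH 5.0 citrate buffer, 20 min room temperature; AC50 from Hill-equation concentration-response.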
# N370S GC mod: inhibits or activates N370S mutant glucocerebrosidase; AID 2101; N370S GC spleen homogenate, 4MU-glucoside fluorescence; Potency, µM (series often up to 59.4 µM), without a hit: at the top dose activity change, negative = inhibition, hits mostly inhibitors; 330,000 compounds, 0.092% hits;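 note: 0% = full enzyme activity and -100% = no enzyme basal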
# LMNA splice mod: changes lamin A minigene splicing in HeLa cells; 200,000 compounds, 0.01% hits; HeLa LMNA splicing GFP/RFP minigene ratio, 48 h; Potency, µM (highest dose often 46.1 µM), for the others: at the highest dose ratio change, negative = inhibition, most hits filed as inhibitors; active = well fitted inhibition curve with a large enough effect in the signal ratio, with a control signal flat, not every such curve was filed as active; inconclusive = small, poorly fitted or top-dose-only effect, or effect the other way, or a change in a side signal; the % refers to the signal ratio
#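 Read-out is the ratio of GFP to DsRed2 object intensity, acquired by 488 nm laser-scanning cytometry on HeLa lamin A-EGFP minigene reporter cells. Compound incubation 48 hrs at 37 °C in Opti-MEM with 2% FBS; DMSO 0.5% final.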
# Starred values were filed as active, the others as inactive; u = inconclusive; x = no result shown; [ ] = remark or other dose. Most compounds without a hit are left out; they make up all but 0.52% or so of the library. Unless noted, calls come from the whole dose curve; as a rule, active = well fitted curve in the direction sought with a large enough effect; inconclusive = small, poorly fitted or top-dose-only effect, or another doubt; inactive = no such curve, though single readings can be large; an effect the other way counts as inactive or inconclusive. Unless noted, % is set by controls: 0 for no effect and ±100 for the full control effect; potency is the fitted concentration of half-maximal effect.
SMILES,Luc counter,aGlu spleen mod,GAA glycogen,GAA inh,N370S GC mod,LMNA splice mod
COC(=O)N1CCN(/[N+]([O-])=N/Oc2ccc([N+](=O)[O-])cc2[N+](=O)[O-])CC1,x,5.0%,x,x,-4.9%,x
Cc1ccc2c(c1)c(=O)c1ccccc1n2CCCC(=O)Nc1ccc(F)cc1F,x,x,-7.8%[76.3 µM],x,x,x
O=C(Oc1cccc2c(O)cccc12)c1ccccc1,0.7%,-2.3%,28.2µM*,-10.7%,1.4%,-4.2%
C#CCOCCOCCOCCNc1nc(N2CCN(C(=O)CCCCCCCCCCNC(=O)[C@@H](CCSC)n3cc(CCO)nn3)CC2)nc(N2CCN(C(=O)CCCCCCCCCCNC(=O)[C@@H]([C@H](C)O)n3cc(C)nn3)CC2)n1,x,x,x,x,-13.1%,x
C#CCOCCOCCOCCNc1nc(N2CCN(C(=O)CCCCCCCCCCNC(=O)[C@@H](CCSC)n3cc(CCO)nn3)CC2)nc(N2CCN(C(=O)CCCCCCCCCCNC(=O)[C@H](CCCN=C(N)N)n3cc(C[C@@H](C)CC)nn3)CC2)n1,x,x,x,x,7.94µM*,x
CCNc1nc(NCC)nc(N(C)N)n1,0.3%,1.5%,35.5µM*,-2.5%,3.9%,2.6%
Nc1cc(Cl)c(N)cc1Cl,-0.4%,2.1%,28.2µM*,-6.5%,1.8%,-28.9%
CC1N(C)c2cccc3cccc(c23)N1C,0.5%,4.0%,12.5µM*,4.5%,1.0%,0.3%
NC[C@@H](O)CSCc1ccc(Cl)cc1,-1.9%[7.66 µM],x,x,x,x,x
Nc1cc(S(=O)(=O)c2ccc(O)c(N)c2)ccc1O,x,-6.3%,7.94µM*,x,7.3%,x
Cc1ccc(CNC(=O)CCCCCn2c(=O)c3sccc3n(CC(=O)N3CCCCC3C)c2=O)cc1 (stereo unspecified),x,x,-3.6%[76.3 µM],x,x,x
CCC(C)(C)n1nnnc1C(c1ccc2ncccc2c1)N1CCN(c2nc3ccccc3s2)CC1 (stereo unspecified),4.0%,-11.6%,-1.0%,u,-0.5%,u
O=c1nc(/C=C/c2ccc(O)c(O)c2)oc2ccccc12,x,-16.6%,7.08µM*,x,-24.6%,x
CC[C@H](C)[C@H](NC(=O)[C@H](CC(C)C)NC(=O)[C@H](CC(N)=O)NC(=O)[C@@H](NC(=O)[C@@H](N)Cc1ccc(O)cc1)[C@@H](C)CC)C(=O)N[C@@H](Cc1ccc(O)cc1)C(=O)N[C@@H](CCCN=C(N)N)C(=O)N[C@@H](CC(C)C)C(=O)N[C@@H](CCCN=C(N)N)C(=O)N[C@@H](Cc1ccc(O)cc1)C(N)=O,x,-6.9%,x,x,0.1%,x
Nc1nonc1N/N=C/c1c(O)ccc2ccccc12,0.9%,-2.3%,9.92µM*,u,-4.3%,x
Nc1nc(-c2ccccc2)c(N=Nc2ccc(Cl)cc2)s1,-3.4%,1.6%,-4.4%,-1.9%,2.51µM*,u
COc1ccc(-c2ccc(-c3cc(=O)oc4cc(C)cc(C)c34)cc2)cc1,-0.8%[39.9 µM],-5.0%[119 µM],x,x,-5.2%[89.1 µM],x
CC(C)(C)C(=O)Nc1sc(-c2ccccc2)cc1C(=O)O,x,-2.3%,5.2%,x,-0.1%,x
O=C1/C(=C/c2cccs2)Cc2ccccc21,x,-8.6%,-2.6%,-5.4%,7.6%,-8.0%
O=C(NCc1ccc(F)cc1)c1ccc2c(O)c(S(=O)(=O)c3ccccc3)c(=O)[nH]c2c1,x,x,7.3%[76.3 µM],x,x,x
Cc1cccc2sc(NNC(=O)c3ccc(S(=O)(=O)N4CC(C)CC(C)C4)cc3)nc12 (stereo unspecified),0.8%,-3.1%,9.0%,u,-2.8%,17.8µM*
O=C1OC(N2C(=O)CC[C@H]2C(=O)Nc2ccc3c(c2)OCO3)c2ccccc21 (stereo partly specified),x,x,31.6µM*,x,-0.3%,x
COc1ccc(C(=O)NNC(=O)c2ccccn2)cc1,0.631µM*,-4.9%,-9.1%,2.8%,7.0%,-1.5%
CSc1ccc(/C=N/NC(=O)c2ccc(O)cc2)cc1,12.6µM*,-9.1%,3.5%,-11.0%,3.4%,-0.3%
CC(C)C(c1nnnn1Cc1ccc(F)cc1)N1CCN(c2ccc(O)cc2)CC1 (stereo unspecified),-0.5%,7.2%,7.03µM*,14.1%,u,u
CSCC[C@H](NC(=O)[C@H](CCC(N)=O)NC(=O)[C@H](CCCCN)NC(=O)[C@H](CCCNC(=N)N)NC(=O)[C@H](Cc1ccc(O)cc1)NC(=O)[C@H](CCCNC(=N)N)NC(=O)[C@H](CO)NC(=O)[C@H](Cc1ccc(O)cc1)NC(=O)[C@H](CO)NC(=O)[C@H](CC(=O)O)NC(=O)[C@@H](NC(=O)[C@@H](N)Cc1ccccc1)[C@@H](C)O)C(=O)N[C@@H](C)C(=O)N[C@H](C(=O)N[C@@H](CCCCN)C(=O)N[C@@H](CCCCN)C(=O)N[C@@H](Cc1ccc(O)cc1)C(=O)N[C@@H](CC(C)C)C(=O)N[C@@H](C)C(=O)N[C@@H](C)C(=O)N[C@H](C(=O)N[C@@H](CC(C)C)C(=O)NCC(=O)N[C@@H](CCCCN)C(=O)N[C@@H](CCCNC(=N)N)C(=O)N[C@@H](Cc1ccc(O)cc1)C(=O)N[C@@H](CCCCN)C(=O)N[C@@H](CCC(N)=O)C(=O)N[C@@H](CCCNC(=N)N)C(=O)N[C@H](C(=O)N[C@@H](CCCCN)C(=O)N[C@@H](CC(N)=O)C(=O)N[C@@H](CCCCN)C(N)=O)C(C)C)C(C)C)C(C)C,x,2.3%,x,x,-0.1%,x
COc1ccc(-c2cn3nc(N4CCC(C(=O)Nc5ccc(C)cc5)CC4)sc3n2)cc1,x,x,-4.8%[76.3 µM],x,x,-15.7%[46 µM]
COc1ccc(-n2cc(CNCCc3ncc(C)[nH]3)c(-c3ccccc3Cl)n2)cc1,-4.8%,-2.0%,7.08µM*,-2.5%,-3.8%,u
